The supplement of paper PMC6555819

Experiments:
Test in all cases: PBM binding z-score (relative to random genomic background probes); higher = stronger binding; sequences stand for … in GC…GCGATTGACAGCGTAGAATGAAGG
[1] = tested on: FXR:RXRa (NR concentration 270 nM, RXRa partner concentration 90 nM)
Summary of the method: (§1)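 On custom Agilent 4×180K arrays, double-stranded probes with 34-nt variable regions carried direct-repeat seeds, single-nucleotide variants, half-site ablations or random human genomic background. Ligand-free nuclear receptor dimers were applied for 1 h, and binding was read with antibodies against each partner (one per run). Binding z-scores come from regression-normalized fluorescence, with the random background probes as reference.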

[2] = tested on: LXRa:RXRa (NR concentration 270 nM, RXRa partner concentration 90 nM)
Summary of the method: as §1

[3] = tested on: LXRa homodimer (NR concentration 270 nM)
Summary of the method: as §1

[4] = tested on: LXRb:RXRa (NR concentration 270 nM, RXRa partner concentration 90 nM)
Summary of the method: as §1

[5] = tested on: LXRb homodimer (NR concentration 270 nM)
Summary of the method: as §1

[6] = tested on: PPARa:RXRa (NR concentration 270 nM, RXRa partner concentration 90 nM)
Summary of the method: as §1

[7] = tested on: PPARg:RXRa (NR concentration 180 nM, RXRa partner concentration 90 nM)
Summary of the method: as §1

[8] = tested on: PPARg:RXRa 270nM:90nM, anti-RXR (NR concentration 270 nM, RXRa partner concentration 90 nM)
Summary of the method: as §1

[9] = tested on: PPARg:RXRa 30nM:10nM, anti-RXR (NR concentration 30 nM, RXRa partner concentration 10 nM)
Summary of the method: as §1

[10] = tested on: PPARg:RXRa 90nM:30nM, anti-RXR (NR concentration 90 nM, RXRa partner concentration 30 nM)
Summary of the method: as §1

Sequence	PBM binding z-score [1]	PBM binding z-score [2]	PBM binding z-score [3]	PBM binding z-score [4]	PBM binding z-score [5]	PBM binding z-score [6]	PBM binding z-score [7]	PBM binding z-score [8]	PBM binding z-score [9]	PBM binding z-score [10]
GGGACTGGGGCATCAGCAGGTTACCATAACTTAA	0.464	0.607	0.713	1.81	2.25	2.25	3.27	2.6	0.527	1.93
GCTATTAGTTGAAAGGGAAACCGAATGATTCTCG	-0.0917	-0.171	0.0809	-0.236	-0.289	0.000801	0.567	1.6	0.38	1.25
TCTAGCAAGCCAGAGGGTCACTCAAGAGGTACGG	0.763	0.684	-0.557	1.04	-1.21	2	0.737	1.3	1.51	1.28
CCGACTGTGGCAAAGGTTACCATACTCAGTACGA	0.857	1.38	0.228	1.73	-0.558	4.03	8.41	7.91	6.78	8.43
ATATGTATGTTATCGGGTCATTCAGTTTGCGCAT	1.97	2.23	0.86	2.38	1.09	3.32	2.67	2.71	0.938	2.09
GCTTCTAGGTCAACTGATGGTCAGCTAAAGCTCG	4.49	3.12	0.562	2.48	1.06	4.69	6.35	5.64	3.01	5.05
AGAACAAGGGCAATGAGTTGATAGCACGGGTGGC	0.13	0.0784	-0.454	0.0189	0.008	0.573	1.26	0.0922	-0.195	-0.176
TAGCCTAGGTCATTGGGTCAGTATAGTACGCATC	4.85	4.31	1.59	3.21	0.907	4.58	5.28	5.07	1.89	3.99
CGAACTAGGTCAAGGACAGTGAGTCTCCGCACGC	3.12	1.84	-0.202	0.891	-0.739	4.6	7.31	6.21	3.52	5.83
CGGACTAGGTCAGAACAGGACAGTGAAGGATGAT	1.12	0.71	-0.0673	0.176	-0.579	2.36	4.2	3.5	1.01	2.58
ACTAGCAGGCCAAGGTTGGGTCACTCAAACAAAG	-0.0834	-0.151	-0.416	0.203	-1.03	1.39	0.643	1.19	-0.515	0.491
CCTACTGGGCCAAAGTTCATTGATTCCAATGCTC	2.2	3.36	4.36	2.6	0.0133	5.47	10.9	9.53	9.33	11.8
ATCTATAGGTAAAGTTCAGTGAAAGATCGATAGA	1.21	1.7	1.38	1.19	0.71	2.2	3.67	4.69	2.81	4.71
TGTCAAAGTTCAAAGGTACCGTAAGTATCCACAC	6.69	6.28	4.68	4.31	1.83	5.79	7.97	7.18	4.9	6.89
TCTTGTAGACCAGCAGGTTAAGAAAGCTGGCCAA	0.124	0.0452	-0.542	0.0973	-0.717	0.558	-0.5	1.27	2.61	1.96
TCATATAGGTAAATGCAAGGTGAAAGTCCGATCT	1.57	1.44	0.321	1.2	0.456	2.03	1.03	2.44	4.33	3.47
TCTGCGAGGTCAACGATGGTCAGCTAATCTGCTA	6.96	5.84	1.07	4.75	1.01	5.65	5.8	6.12	3.37	4.91
CGTCCAAGGTCATCGGAGGTCAGTGAAGACAGAT	8.01	7.87	5.77	6.23	1.29	5.95	5.99	5.91	2.4	4.7
CCTACTGGGCCAAAAAGGTGATTGATGCCGATAA	-0.195	-0.147	-0.405	-0.234	-0.963	0.761	0.56	0.945	-0.119	0.309
TCATAAAGGTAAATGCTAGGTGAAAGTCCGATCT	1.41	1.31	0.158	0.935	-0.29	1.55	0.57	2.52	4.21	3.45
CTCGAAAGGTCGTGCACAGGTGAGTATACCAAAC	5.53	4.43	0.217	4.18	0.385	5.18	3.43	4.58	1.66	3.05
AGAACGAGGGCACGCTGAGTTGATAGCTGAGTAG	0.863	0.607	-0.912	0.017	-0.95	2.18	2.08	1.87	0.18	1.06
GGAACGAGGGCAATGTTGATAGCATCTGTCGACG	0.66	0.337	-0.33	0.395	-0.557	1.66	1.4	1.49	0.128	0.931
CGTCAAAGTTCAACTAACGTAACGTAAAGCACGC	6.21	5.98	3.62	4.08	2.43	4.99	4.65	5.21	2.17	4.04
CCTAGCTGGCCAGGGTCACTCAAGCATTTCGCTT	1.96	1.65	-0.664	1.94	-1.02	2.99	-0.0183	1.17	-0.834	-0.172

Sequence	PBM binding z-score [1]	PBM binding z-score [2]	PBM binding z-score [3]	PBM binding z-score [4]	PBM binding z-score [5]	PBM binding z-score [6]	PBM binding z-score [7]	PBM binding z-score [8]	PBM binding z-score [9]	PBM binding z-score [10]
TCTGCAAGGTCAGTTGGTCAGCTAACGAGCTGCC	4.25	2.88	-0.037	2.09	1.17	3.4	1.45	2.47	1.5	1.72
ATATGTACGTTAGCTGGGGTCATTCAGACTAGGC	3.94	3.99	2.29	4.39	1.42	4.07	1.74	2.27	0.566	1.33
GTACCAAGGTGAATAGGTGGTTGATGAGTAGGCG	0.118	0.242	-0.513	-0.25	-0.203	0.864	0.851	0.683	0.0319	0.389
CCTCGGAGGACAACAGGAAGTCAGAGCTGCCAGA	-0.229	-0.454	-0.458	-0.667	-0.823	-0.671	0.123	-0.726	-1.03	-1.13
TCTAGTTGGTCATAGGTCACACACTCGAAATGCG	3.07	3.34	1.99	3.31	1.25	4.96	8.97	8.03	8.3	8.57
CGAACGAGGGCATGAGTTGATAGCCAATGCCGAT	0.587	0.378	-0.567	-0.0834	-0.821	1.33	1.39	1.49	0.255	0.727
CCTGCTAGGTCAATGGTCAACTAAAGCAGCTCGC	3.09	2.16	-0.236	1.83	-0.0517	3.42	5.68	5.74	4.25	5.51
CCTTACGGGTCACTCCAGGTTATCGCATCGGAGT	4.86	7.44	2.05	5.17	0.292	4.26	3.02	3.76	0.874	2.38
TCTATCAGTTGAAGGGCAACCGACGAGTCCGTTT	0.369	0.777	-0.273	0.501	-0.0897	0.935	0.152	2	3.44	2.89
CCGACTGGAGCAAGGTTACCATAACGCACAGCCA	-0.0203	0.559	0.116	0.511	-0.797	1.01	1.3	1.66	0.181	0.892
TCTTGTCGATCAAGCAGGTTAAGAAAGCCTGAGT	-0.117	0.258	-0.542	0.373	-0.662	0.754	-0.443	1.21	2.65	1.95
TCGAGTAGGTTAGAGGCATTCAGAATGGCGTCGA	0.0736	-0.18	-0.53	-0.336	-1.72	0.422	1.22	2.66	1.4	2.27
GCTAGCAGGCCTTTTGGGTCACTCAATGACGGGC	0.126	-0.171	-0.408	0.187	-1.11	0.992	0.209	0.00506	-0.68	-0.138
GCAGACAGGTGAAACGCGGGTAACTCAGGGTGGC	0.0652	0.351	-0.771	-0.193	-1.11	0.839	0.342	-0.106	-0.712	-0.458
GCGACTGGGGCAAAGCAGGTTCCCATAAGGTTGG	-0.34	-0.649	-0.593	-0.596	-1.21	0.522	0.609	0.847	-0.583	0.203
TAGTCTAGGTCAGATCGGGCCAGTATACGCTATA	1.81	1.91	0.186	1.13	1.4	2.38	2.36	2.4	0.965	1.92
CCTAGCAGGCGAATCTGGGTCACTCAAGGCTTGA	0.211	0.262	-0.449	0.236	-0.934	3.11	2.47	2.62	-0.139	1.64
CCTAGCAGGCCAGGGTAACTCAAGCATTTCGCTT	-0.463	-0.678	-0.559	-0.682	-1.09	0.0169	-0.112	-0.182	-1.01	-0.605
ATATGTAGGTTAGCTGGGGTCATCCAGACTAGGC	4.52	5.5	2.24	4.39	0.905	5.22	5.73	5.6	2.9	4.8
TAGCCTAGGTCTTTGGGCCAGTATAGTACGCATC	-0.684	-0.824	-0.792	-0.788	-0.858	-1.04	0.0223	-0.571	-0.609	-0.513
ATCTCTAGGTTACAAGTTCAGTGAAAGAGAGGAC	1.64	2.33	1.68	1.55	1.77	2.51	2.72	3.25	1.77	2.97
ACAGACCGGTGAGTGAAGGTAACTCAGCTGGACG	-0.151	-0.178	-0.654	-0.711	-0.849	-0.708	0.147	-0.715	-0.631	-1.01
TCATATAGTTAAACAGGTGAAAGTCCGTAAGTTA	1.06	1.1	0.478	1.1	0.356	1.7	1.25	2.68	4.38	3.42
TCTAGTTGCTCACGGAGGTCACACACGACGGGTA	2.59	3.1	1.86	3.22	0.53	3.62	1.55	2.79	3.16	2.76
